The nature of assay [1]: TOX21_p53_BLA_p2_viability: Viability Assessment in the Tox21 HCT-116 p53 Agonism Beta-lactamase Assay, Phase 2 (AID 2283591).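 Also: actives lower the ATP signal meaning cytotoxicity.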 In outline:
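Cytotoxicity readout: CellTiter-Glo ATP luminescence, 30 min at room temperature, after the beta-lactamase read. Cells were HCT116 exposed 16 h at 37C to compounds pin-transferred at 217-fold dilution from DMSO stocks.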

Assay [2] has as its target Cellular tumor antigen p53 (Homo sapiens) (UniProt P04637). As to the kind of experiment: TOX21_p53_BLA_p2_ratio: Tox21 HCT-116 p53 Agonism Beta-lactamase Assay, Ratio, Phase 2 (AID 2283592). A digest of the protocol: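 First, HCT116 reporter cells settle for 5 h at 37C. Next, DMSO compound solutions are pinned in (217-fold dilution) and left 16 h. Finally, CCF4-AM substrate is loaded 2 h at room temperature and the 460/530 nm ratio read.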

Assay [3] in a line: TOX21_p53_BLA_p3_viability: Viability Assessment in the Tox21 HCT-116 p53 Agonism Beta-lactamase Assay, Phase 3 (AID 2283593).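 Also: cells exposed to compound for 16 h before reading.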 A digest of the protocol:
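Cellular ATP was quantified by CellTiter-Glo luminescence, read after 30 min at room temperature. Beforehand, HCT116 cells (4000/well) received compound 5 h post-seeding, 217-fold diluted from DMSO, then incubated 16 h at 37C.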

Assay [4] deals with Cellular tumor antigen p53 (Homo sapiens) (UniProt P04637). The assay can be described thus: TOX21_p53_BLA_p4_ratio: Tox21 HCT-116 p53 Agonism Beta-lactamase Assay, Ratio, Phase 4 (AID 2283601). A digest of the protocol: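 Signal is the blue/green (460nm/530nm) ratio of cleaved versus uncleaved CCF4-AM substrate, read after 2 h substrate loading. Cells were HCT116 carrying the p53-responsive beta-lactamase reporter, dosed 16 h at 37C, 5% CO2; CellTiter-Glo measured in parallel.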
Chain of Cellular tumor antigen p53 (Homo sapiens) (P04637 whole entry, looked up): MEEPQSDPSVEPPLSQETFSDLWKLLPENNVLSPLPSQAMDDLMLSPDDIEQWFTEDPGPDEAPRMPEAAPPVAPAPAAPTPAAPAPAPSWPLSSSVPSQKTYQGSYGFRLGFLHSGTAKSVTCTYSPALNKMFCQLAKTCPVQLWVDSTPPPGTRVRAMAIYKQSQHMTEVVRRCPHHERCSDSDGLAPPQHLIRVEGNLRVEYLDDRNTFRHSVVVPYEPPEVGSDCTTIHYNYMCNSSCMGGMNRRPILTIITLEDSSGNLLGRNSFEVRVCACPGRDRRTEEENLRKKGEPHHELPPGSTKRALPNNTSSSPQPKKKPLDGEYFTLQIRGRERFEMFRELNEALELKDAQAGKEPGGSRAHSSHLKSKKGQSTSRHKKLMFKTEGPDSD

A short description of assay [5]: TOX21_p53_BLA_p5_viability: Viability Assessment in the Tox21 HCT-116 p53 Agonism Beta-lactamase Assay, Phase 5 (AID 2283600). A digest of the protocol: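 Decreased CellTiter-Glo luminescence denotes lost viability. Exposure: 16 h at 37C, 5% CO2, with compounds from DMSO stocks diluted 217-fold in wells of 4000 cells.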
The nature of assay [6]: CCTE_Harrill_HTTr_Viability_MCF7: CCTE's 6-hour Cell Viability Assessment for the High-Throughput Transcriptomics (HTTr) Platform, in MCF-7 cells cultured in DMEM + 10% fetal bovine serum, Harrill Lab (AID 2284010; active = hit-call score of the fitted dose curve at least 0.9, where 1 is the maximum; inactive = score below 0.9). In outline: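 Read-out is propidium iodide gain of signal by high-content imaging, reflecting membrane integrity loss. Measurements are taken 6 h after dosing, eight concentrations per chemical, with DMSO serving as baseline for bidirectional curve fitting.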

Assay [7] in a line: CCTE_Harrill_HTTr_Apoptosis_MCF7: CCTE's 6-hour Apoptosis Assessment for the High-Throughput Transcriptomics (HTTr) Platform, in MCF-7 cells cultured in DMEM + 10% fetal bovine serum, Harrill Lab (AID 2284011; active = hit-call score of the fitted dose curve at least 0.9, where 1 is the maximum; inactive = score below 0.9). In outline: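 MCF-7 cells in DMEM + 10% FBS exposed 6 h to chemicals over an eight-point dilution series. Caspase-3/7 activation imaged by high-content CellEvent Green staining; fitted bidirectionally versus DMSO.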

The nature of assay [8]: CCTE_Harrill_HTTr_CellCount_MCF7: CCTE's Cell Proliferation Assessment for the High-Throughput Transcriptomics (HTTr) Platform, Harrill Lab (AID 2284012).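 Also: cells exposed to compound for six hours; intended direction is loss of nuclei count meaning fewer cells.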 In outline: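 Cell count served as viability reporter: loss of Hoechst-stained nuclei, counted by high content imaging, marks decreased growth or survival. Exposure was 6 h in MCF-7 cells across eight concentrations, with DMSO as baseline.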

The nature of assay [9]: CCTE_Shafer_MEA_dev_firing_rate_mean: CCTE's Neural Network Formation Assay for Mean Firing Rate, Shafer Lab (AID 2284031; active = hit-call score of the fitted dose curve at least 0.9, where 1 is the maximum; inactive = score below 0.9). In outline: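 Steps: seed rat cortical cells (1.5 x 10^5/well) with laminin on PEI-coated MEA; dose day 0; record DIV 5/7/9/12, full media and compound exchange after DIV 5 and 9 recordings; compute well-mean firing rate AUC.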
The nature of assay [10]: CCTE_Shafer_MEA_dev_active_electrodes_number: CCTE's Neural Network Formation Assay for Number of Active Electrodes, Shafer Lab (AID 2284040). In outline: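 Counts electrodes per well firing at least 5 spikes/min, recorded on days 5, 7, 9 and 12 in rat cortical cultures dosed continuously from plating (treatment refreshed DIV 5, 9). Value is the area under the curve over recordings, fitted downward relative to DMSO.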

The nature of assay [11]: CCTE_Shafer_MEA_dev_burst_rate: CCTE's Neural Network Formation Assay for Burst Rate, Shafer Lab (AID 2284042; active = hit-call score of the fitted dose curve at least 0.9, where 1 is the maximum; inactive = score below 0.9). In outline:
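Developmental network assay measuring how 12-day exposure of rat cortical neuron cultures alters bursting on extracellular MEA recordings. Values are AUC of well-mean burst rate across four recording days, relative to DMSO vehicle.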

A short description of assay [12]: CCTE_Shafer_MEA_dev_bursting_electrodes_number: CCTE's Neural Network Formation Assay for Number of Bursting Electrodes, Shafer Lab (AID 2284043).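 Also: potency is for loss of bursting electrodes relative to DMSO.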 In outline:
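Number of electrodes reaching ≥1 burst every 2 min was recorded at DIV 5, 7, 9 and 12 and collapsed as trapezoidal area under the curve. Cultures were rat cortical neurons on MEA plates, dosed continuously from plating with medium and treatment refreshed on DIV 5 and 9.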

The nature of assay [13]: CCTE_Shafer_MEA_dev_per_burst_interspike_interval: CCTE's Neural Network Formation Assay for Burst Interspike Interval, Shafer Lab (AID 2284044; active = hit-call score of the fitted dose curve at least 0.9, where 1 is the maximum; inactive = score below 0.9;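 also: mean spike spacing inside bursts as AUC over recordings on days 5 7 9 12; potency for a decrease of within-burst interspike interval below DMSO level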). In outline:
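Primary rat cortical neurons on 48-well MEA plates, exposed from day 0 through day 12, treatment renewed at DIV 5 and 9. Within-burst interspike interval recorded days 5, 7, 9, 12, well-averaged, summarised as AUC; negative fit versus DMSO.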

The nature of assay [14]: CCTE_Shafer_MEA_dev_burst_duration_mean: CCTE's Neural Network Formation Assay for Mean Burst Duration, Shafer Lab (AID 2284045; active = hit-call score of the fitted dose curve at least 0.9, where 1 is the maximum; inactive = score below 0.9). In outline:
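Mean single-electrode burst duration (first to last spike), averaged over bursting electrodes per well, then integrated as area-under-curve across recordings at days 5, 7, 9 and 12. Rat cortical cultures on MEAs, compound present from plating, refreshed at feeds.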

A short description of assay [15]: CCTE_Shafer_MEA_dev_inter_network_spike_interval_mean: CCTE's Neural Network Formation Assay for Mean Inter-network Spike Interval, Shafer Lab (AID 2284047; active = hit-call score of the fitted dose curve at least 0.9, where 1 is the maximum; inactive = score below 0.9). A digest of the protocol:
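Compound was given at plating to primary rat cortical neurons and renewed with full medium changes on DIV 5 and 9. Extracellular activity was recorded on days 5, 7, 9, 12; AUC values were fitted for loss relative to DMSO control.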

Assay [16] in a line: CCTE_Shafer_MEA_dev_network_spike_number: CCTE's Neural Network Formation Assay for Number of Network Spikes, Shafer Lab (AID 2284048; active = hit-call score of the fitted dose curve at least 0.9, where 1 is the maximum; inactive = score below 0.9;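 also: synchronized bursts across electrodes counted on days 5 7 9 12 and integrated as AUC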). In outline: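 Number of network spikes (coordinated firing across electrodes) recorded on days 5, 7, 9 and 12 and summarised as area under the curve. Rat cortical cultures on MEA, continuous compound exposure with full medium/treatment exchange at DIV 5 and 9.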

The nature of assay [17]: CCTE_Shafer_MEA_dev_network_spike_peak: CCTE's Neural Network Formation Assay for Mean Number of Electrodes in Network Spike, Shafer Lab (AID 2284049; active = hit-call score of the fitted dose curve at least 0.9, where 1 is the maximum; inactive = score below 0.9;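 also: fitted for loss of signal meaning fewer electrodes in network spikes than DMSO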). In outline: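 Rat cortical primary culture, 1.5 x 10^5 cells/well, 48-well MEA (16 electrodes/well). Dosing day 0 through DIV 12, full media/compound exchange DIV 5, 9. AxIS adaptive spike detection; AUC over days 5/7/9/12; loss-of-signal vs DMSO.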

Assay [18] can be described thus: CCTE_Shafer_MEA_dev_spike_duration_mean: CCTE's Neural Network Formation Assay for Mean Spike Duration, Shafer Lab (AID 2284051; active = hit-call score of the fitted dose curve at least 0.9, where 1 is the maximum; inactive = score below 0.9;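 also: mean network spike duration pooled as area under curve over DIV 5 to 12 recordings; potency for a decrease in mean network spike duration versus DMSO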). A digest of the protocol: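 With DMSO as baseline, loss of mean network spike duration was scored from extracellular recordings of rat cortical neurons on MEA plates. Exposure spanned plating to DIV 12; the four recording days were collapsed into one AUC value.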

Assay [19] in a line: CCTE_Shafer_MEA_dev_network_spike_duration_std: CCTE's Neural Network Formation Assay for Standard Deviation of Network Spike Duration, Shafer Lab (AID 2284052; active = hit-call score of the fitted dose curve at least 0.9, where 1 is the maximum; inactive = score below 0.9;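 also: hits are decreases in network spike duration SD versus DMSO vehicle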). A digest of the protocol:
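Developing networks of rat cortical neurons were exposed over twelve days in vitro on 48-well MEA plates. Trapezoidal AUC of recordings (DIV 5–12) was analysed for signal loss relative to DMSO vehicle.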

The nature of assay [20]: CCTE_Shafer_MEA_dev_per_network_spike_spike_number_mean: CCTE's Neural Network Formation Assay for Mean Number of Spikes in a Network Spike, Shafer Lab (AID 2284053; active = hit-call score of the fitted dose curve at least 0.9, where 1 is the maximum; inactive = score below 0.9). In outline: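 First, rat cortical cells (1.5 x 10^5/well) were seeded onto MEA wells; second, dosing began at plating and was refreshed on DIV 5 and 9; finally, network-spike spike counts across DIV 5–12 were summarized as AUC.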

Assay [21] can be described thus: CCTE_Shafer_MEA_dev_per_network_spike_spike_percent: CCTE's Neural Network Formation Assay for Percent of Spikes in a Network Spike, Shafer Lab (AID 2284054; active = hit-call score of the fitted dose curve at least 0.9, where 1 is the maximum; inactive = score below 0.9). A digest of the protocol: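 Metric: fraction of spikes falling in a 0.05 s window at network-spike peaks. Recordings were made on days 5, 7, 9 and 12 and collapsed by trapezoidal AUC. Cultures were rat cortical neurons on MEA plates, dosed continuously from plating, re-dosed at media changes.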

The nature of assay [22]: CCTE_Shafer_MEA_dev_LDH: CCTE's Lactate Dehydrogenase Assay for Cytotoxicity in the Neural Network Formation Assay, Shafer Lab (AID 2284068).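 Also: exposure for twelve days from plating with re-dosing on DIV 5 and 9.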 A digest of the protocol: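 Developing rat cortical networks on MEA plates are exposed to compound for 12 days from plating. LDH activity is measured spectrophotometrically, with DMSO as baseline.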
Assay [23] is described as follows: CCTE_Shafer_MEA_dev_mutual_information_norm: CCTE's Neural Network Formation Assay for Mutual Information Normalization, Shafer Lab (AID 2284091; active = hit-call score of the fitted dose curve at least 0.9, where 1 is the maximum; inactive = score below 0.9). A digest of the protocol: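 Shared information across electrodes, tracked on days 5, 7, 9 and 12 of network development and collapsed as trapezoidal area under the curve. Rat cortical cultures were treated continuously from plating, with treatment renewed at feeds on DIV 5 and 9; DMSO baseline, negative-direction fit.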

Assay [24] can be described thus: CCTE_Shafer_MEA_dev_correlation_coefficient_mean: CCTE's Neural Network Formation Assay for Mean Correlation Coefficient, Shafer Lab (AID 2284093; active = hit-call score of the fitted dose curve at least 0.9, where 1 is the maximum; inactive = score below 0.9;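 also: well mean pairwise spike train correlation integrated as AUC over recording days 5 to 12; potency fitted for loss of correlation relative to DMSO vehicle wells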). A digest of the protocol: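 Extracellular firing from rat cortical networks on 48-well MEAs, DMSO-referenced, negative fitting direction. Compound present from plating to DIV12; mean pairwise correlation per well integrated over DIV5–12 recordings by trapezoidal AUC.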

A short description of assay [25]: TAMU_PeakParms_SingleDonor1434_Chronotropy: Texas A&M University (TAMU) 1.5-hr Human Induced Pluripotent Stem Cell (iPSC)-derived Cardiomyocytes Calcium (Ca+2) Flux Assay for Cardiotoxicity: Chronotropy (changes in peak frequency) (AID 2284217; active = hit-call score of the fitted dose curve at least 0.9, where 1 is the maximum; inactive = score below 0.9). To be noted: actives raise or lower the signal. A digest of the protocol:
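Using fluorescent Ca2+ flux, average beats per second are measured in human iPSC-derived cardiomyocytes treated 90 min (0.5% DMSO vehicle, 0.2–100 uM). Non-beating data points are removed; activity is modeled in both directions relative to DMSO controls.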

Assay [26] is described as follows: TAMU_PeakParms_SingleDonor1434_Asystole: Texas A&M University (TAMU) 1.5-hr Human Induced Pluripotent Stem Cell (iPSC)-derived Cardiomyocytes Calcium (Ca+2) Flux Assay for Cardiotoxicity: Asystole (quiescence of beating) (AID 2284328). A digest of the protocol:
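Average Ca2+-flux peak frequency (beats/s) was recorded in single-donor iPSC-derived cardiomyocytes after 90 min exposure (0.2–100 uM final, 0.5% DMSO). Asystole POD set as EC95 against DMSO, no preprocessing.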

Assay [27] has as its target Cellular tumor antigen p53 (Homo sapiens) (UniProt P04637). As to the kind of experiment: TOX21_p53_BLA_p5_ratio: Tox21 HCT-116 p53 Agonism Beta-lactamase Assay, Ratio, Phase 5 (AID 2283599). In outline: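 Beta-lactamase reporter ratio (blue 460 nm over green 530 nm, 405 nm excitation) after 2 h CCF4-AM loading, in HCT-116 cells exposed 16 h at 37 C to compounds pinned at 217-fold dilution. Increases relative to DMSO baseline scored.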

SMILES strings stand for the structures. Results filed as inconclusive are left out. The source made the active and inactive calls. The calls were made as follows, unless noted: active = hit-call score of the fitted dose curve at least 0.9, where 1 is the maximum; inconclusive = response in the unintended direction; inactive = score below 0.9.

Turning to `CCC(=O)O[C@]1(C(=O)CCl)[C@@H](C)C[C@H]2[C@@H]3CCC4=CC(=O)C=C[C@]4(C)[C@@]3(F)[C@@H](O)C[C@@]21C`, the molecule was called inactive in assay [1], in [2], in assay [3] and in [4].
As to `CCOC(C)(C)C`, the outcome in [1], in assay [2], in assay [3], in assay [5] and in [4] was inactive.
`COc1ccccc1N1CCN(CCCCNC(=O)c2ccc(-c3ccc(C(C)=O)cc3)cc2)CC1`: the molecule was called inactive in [1], in [2], in assay [3], in assay [5] and in [4].
A word on the AC50: it is the midpoint of the concentration-response curve, whichever way the signal moves. Turning to `c1ccc2cc3c4ccccc4c4ccccc4c3cc2c1`, the molecule was classed as inactive in [1], in [2], in assay [3], in [5], in [6] and in assay [7]. The molecule was called inactive in assay [8], in assay [9], in [10], in assay [11], in [14] and in [15]. In addition, the call in assay [16], in assay [19], in assay [20], in [23] and in assay [26] was inactive. Also, the AC50 in [12] is 3.01 µM (active); in [13], 1.97 µM (active); in assay [17], 1.98 µM (active); in assay [18], 2.97 µM (active); in assay [21], 3.23 µM (active); in assay [22], 2.33 µM (active). In addition, the AC50 in assay [24] is 3.22 µM (active); in assay [25], 710 nM (active).
`CN1C(=O)CC(C)(c2ccccc2)C1=O` (stereo not drawn): the molecule was classed as inactive in assay [1], in assay [2], in assay [3], in [27] and in assay [4].
`COC(=O)CC#N`: the outcome in assay [1], in assay [2], in assay [3] and in [4] was inactive.

Source of the values: PubChem BioAssay (EPA / NIEHS).
